Results taken from PubChem BioAssay AID624491 (Broad Institute, 2012).
Among all 1,800 compounds or so, about 1,400 (78%) were called active. Another 2% or so got no clear call; they are omitted.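 How the source made its calls: active means fitted curve crossing a set activation limit at or below the highest valid dose tested; inconclusive means flat fit at 30 to 70% activation, or poor fit; inactive means the rest, including signal decreases.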 So high a share suggests a set chosen from earlier hits. Only a sample is shown. Results with a measured potency or affinity are listed apart.

Test: N-linked glycosylation inhibitors, luciferase reporter, dose response, D54 ERlucT cells, luminescence, cherry-picks (AID 624491);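 further: signal gain reflects blocked N-linked glycosylation of a luciferase reporter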
Settings: 24 h, 100% = twice neutral-control luminescence; series mostly up to 19.5 µM

Activation (NLG inhibition), inactive:
O=C(CC(O)c1ccncc1)c1ccccc1O (configuration not stated), COc1ccc(Cl)cc1/C=C/c1ccc2cccc(O)c2n1, CCOC(=O)c1[nH]c2ccc(F)cc2c1NC(=O)C(C)N1CCc2cc(OC)c(OC)cc2C1 (configuration not stated), C#CC(=O)CC1(CN(Cc2ccccc2)C(=O)OC(C)(C)C)CCCCC1, CCN(CC(=O)Nc1ccccc1OC)CC(=O)Nc1ccccc1-c1ccccc1, COC(=O)c1cc(=O)n(Cc2ccc3c(c2)OCO3)c(=Nc2ccc(F)c(Cl)c2)s1, CC1=C([N+](=O)[O-])C(c2ccccc2)C2=C(N1)c1ccccc1C2=O (configuration not stated), COc1cc2cc(/C=C/C(=O)c3ccco3)c(Cl)nc2cc1OC, COc1ccc([N+](=O)[O-])cc1NC(=O)CCN1CCN(CCO)CC1, NC(=O)CC(NC(=O)c1ccc(Br)cc1)c1ccc(N2CCCCCCC2)c([N+](=O)[O-])c1 (configuration not stated), NC(=O)CC(NC(=O)Cc1ccc(Cl)cc1)c1ccc(NC2CC3CCC2C3)c([N+](=O)[O-])c1 (configuration not stated), NC(=O)CC(NC(=O)Cc1ccc(Br)cc1)c1ccc(NC2CCCC2)c([N+](=O)[O-])c1 (configuration not stated), CC(C)Nc1ccc(C(CC(N)=O)NC(=O)Cc2ccc(Br)cc2)cc1[N+](=O)[O-] (configuration not stated), NC(=O)CC(NC(=O)Cc1ccc(Br)cc1)c1ccc(NCc2cc(F)ccc2F)c([N+](=O)[O-])c1 (configuration not stated), CCCOc1ccc(F)cc1-c1cc(C(=O)Nc2ccc(C(C)C)cc2)[nH]n1, Oc1c(Br)cc(Br)cc1CNc1cccc2cccnc12, Nc1c(C(=O)Nc2ccc(S(=O)(=O)N3CCCC3)cc2)sc2nc3cc4c(cc3cc12)CCC4, c1ccc2c(-c3nc4ccccc4[nH]3)cccc2c1, COc1cccc(C(=O)Nc2ccc3c(c2)C(=O)c2ccccc2C3=O)c1, CCc1nn(C(C)C(=O)N2CCN(c3ccc(OC)cc3)CC2)c(=O)c2cc3occc3n12 (configuration not stated), O=C(Nc1ccccc1-c1ccccc1)C1CCCC1, CC#CC#Cc1cccc(=O)o1, O=C(/C=C/c1ccccc1)c1ccc2c3c(cccc13)CC2, Cc1cc(NC(=O)/C=C/C(=O)N(CC(=O)NC2CCCC2)c2ccc(F)cc2)no1, Cc1cc(NC(=O)CSc2nc3ccccc3c(=O)n2C2CCCC2)no1, Nc1nc(Nc2ccccc2)sc1C(=O)c1ccccc1, COc1cc2ccccc2cc1C(=O)N1CCc2ccccc21, COc1ccccc1N1CCN(C(=O)c2ccc(Cl)c(S(=O)(=O)NCc3ccco3)c2)CC1, CCOc1ccc(S(=O)(=O)Nc2cc(OC)ccc2OC)cc1, COCCCNC(=O)c1cccc2c(-c3ccc(O)c(OC)c3)coc12, COc1cc(-c2nc3cnccn3c2Nc2ccc(C)cc2)ccc1O, COc1cc(OC)cc(C(=O)NNC(=O)c2ccc3ccccc3n2)c1, CC(C)[n+]1ccn(C2=C([O-])c3ccccc3C(=O)/C2=N\S(=O)(=O)c2ccccc2)c1, CC(C)c1ccc(NC(=O)[C@@H](NC(=O)N2CC(=O)Nc3ccccc32)C(C)C)cc1, O=C(CNC(=O)N1CC(=O)Nc2ccccc21)NCCCc1ccccc1, CCC(C)[C@H](NC(=O)N1CC(=O)Nc2ccccc21)C(=O)Nc1ccccc1C (some centres not stated), O=C(Nc1cccc(-c2nc3ncccc3o2)c1)c1sc2ccccc2c1Cl, O=C(Nc1cccc2ncccc12)c1ccc([N+](=O)[O-])o1, C(=N\Nc1nc2ccccc2[nH]1)/c1ccc2ncccc2c1, COc1ccc(/C=C/C(=O)c2ccccc2)cc1COc1ccccc1F, CC1(C(=O)NCC2CC2)Cc2c(-c3cccc(C(F)(F)F)c3)ccnc2O1 (configuration not stated), CC(=O)Nc1cccc(-c2ccnc3c2CC(C)(C(=O)NCc2cccc(Cl)c2)O3)c1 (configuration not stated), CC1(C(=O)NCC2CCOCC2)Cc2c(-c3cccc(C(F)(F)F)c3)ccnc2O1 (configuration not stated), Cc1nc(C)c(C(=O)N/N=C/c2c[nH]c3ccccc23)s1, CCOc1ccc(C(C)=O)cc1COc1cccnc1[N+](=O)[O-], O=C(Oc1c(Cl)cc(Cl)c2cccnc12)c1ccco1, COc1ccccc1NC(=O)c1ccc(-c2ccc(Br)cc2)o1, Cc1ccc(OCCNC(=O)c2cccc(S(=O)(=O)NCc3ccccc3)c2)cc1, CCCCn1c(SCC(=O)Nc2cc(C(F)(F)F)cc(C(F)(F)F)c2)nnc1C(CC)N(C)C (configuration not stated), COc1ccc(Oc2ccc(/C=C/C(=O)c3cccc(OC)c3)cc2[N+](=O)[O-])cc1, Cc1cnc2cc(Cl)c(Cl)cc2n1, CCOC(=O)C1=C(C)N=C2SC=C(C)N2C1c1ccc(OC)cc1 (configuration not stated), COc1ccc(CCNC(=O)c2cc(-c3ccco3)on2)cc1OC, O=C(C=Cc1cccnc1)c1ccccc1, O=C(/C=C/c1cccnc1)c1ccc(F)c(F)c1, O=C(/C=C/c1ccccc1Cl)c1ccc(O)cc1, CCOC(=O)c1[nH]c(C)c(C(=O)c2ccc(C)cc2)c1C
